The values below come from PubChem BioAssay.

Experiment [1] concerns TRPC4 beta (transient receptor potential cation channel C4), mouse. Put plainly: TRPC4 cation channel opening, retest – cell-based, Fluo4 calcium, HEK293 TRPC4beta/mu-opioid, duplicates, 10 µM, confirmation (AID 2426;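 active means fluorescence ratio normalized to control raised more than 50% in primary screen plus both repeat runs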). Particulars: Fluo4 calcium fluorescence, at 10 µM; active compounds read high.
The test system of experiment [2] is transient receptor potential cation channel C4 beta (TRPC4), mouse. In words: TRPC4 cation channel opening, second retest – cell-based, second round, Fluo4, HEK293 TRPC4beta/mu-opioid, 1 µM, confirmation (AID 2461;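 active means primary screen active and over 50% activation in each of two duplicate runs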). Particulars: Fluo4 calcium fluorescence, at 1 µM; active compounds read high.
In experiment [3] the test system is TRPC4 (transient receptor potential cation channel C4 beta), mouse. Put plainly: potentiation of DAMGO EC20 TRPC4 response – cell-based, second round, Fluo-4, HEK293 TRPC4beta/mu-opioid, 1 µM, confirmation (AID 2554;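 active means primary screen hit whose fluorescence ratio, in both repeats, exceeds the weak agonist control mean by 3 SD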). To be noted: DAMGO EC20, Fluo-4 calcium flux, at 1 µM; active compounds read high. For orientation: Calcium flux is commonly read through the fluorescence of an indicator in the cells.

The subject of experiment [4] is TRPC4 beta (transient receptor potential cation channel C4), mouse. Put plainly: potentiation of DAMGO EC20 TRPC4 response – cell-based, Fluo-4, HEK293 TRPC4beta/mu-opioid, confirmation (AID 2555;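 active means primary screen hit whose calcium fluorescence ratio, in both repeats, exceeds the weak agonist control mean by 3 SD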). Particulars: DAMGO EC20, Fluo-4 calcium flux, at 10 µM; active compounds read high.
The target in experiment [5] is Short transient receptor potential channel 4 (Mus musculus) (UniProt Q9QUQ5). In words: blockers of DAMGO-evoked TRPC4 calcium flux – cell-based, Fluo4, HEK293 TRPC4beta/mu-opioid, confirmation (AID 2636;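 active means calcium signal cut by more than 3 SD below the full-agonist control yet still positive, in both repeats and the earlier primary screen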). To be noted: at 10 µM; active compounds read high.
For experiment [6] the target is unchanged. In words: blockers of DAMGO-evoked TRPC4 calcium flux – cell-based, second round, Fluo4, HEK293 TRPC4beta/mu-opioid, 1 µM, confirmation (AID 2637;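 active means calcium signal ratio cut to more than 3 SD under the fully stimulated control mean yet still positive, in both repeats and the primary screen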;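 on inhibition: percent of integrated ratio relative to wells lacking test compound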). Particulars: at 1 µM; active compounds read high.
Experiment [7] has the same target. Put plainly: calcium entry via TRPC4 opening agents – cell-based, HEK293 TRPC4/mu-opioid, Fluo-4 calcium, dose response (AID 434937;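 active means primary screen activator hit with a dose response curve and TRPC4 channel activation at any tested dose; inactive means no activation, no dose response, or not a primary hit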).
Experiment [8] shares this target. In words: potentiation of DAMGO-evoked TRPC4 calcium signal – cell-based, HEK293 TRPC4/mu-opioid, Fluo-4 calcium, EC20 DAMGO, dose response (AID 434941;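 active means earlier screen potentiator hit that boosts the TRPC4 ion channel at some dose, with a dose response; inactive means no potentiation, no dose response, or not a prior hit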;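 further: calcium entry triggered by an EC20 dose of DAMGO at the co-expressed mu-opioid receptor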).
The target in experiment [9] is Short transient receptor potential channel 6 (Mus musculus) (UniProt Q61143). In words: TRPC6 blockade by TRPC4 inhibitor hits – cell-based, HEK293, membrane potential dye, duplicate, selectivity assay for TRPC4 inhibitor project, confirmation (AID 434948;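 active means active in primary screen and both duplicates, each dropping signal beyond three positive-control SD with fluorescence still positive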). To be noted: HEK293 TRPC6, membrane potential dye fluorescence, at 10 µM, stimulated with maximal-effect acetylcholine; active compounds read high.

For experiment [10] the target is unchanged. In words: TRPC6 opening by TRPC4 activator hits – cell-based, HEK293, membrane potential dye, duplicate, selectivity assay for TRPC4 activator project, confirmation (AID 434950;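 active means membrane potential signal rise above negative control mean plus 3 SD in both duplicates, also active in the earlier TRPC4 screen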). To be noted: HEK293 TRPC6, membrane potential fluorescence, at 10 µM; activation: active compounds read high; outcome: activation.
For experiment [11] the target is unchanged. In words: positive modulators of mouse TRPC6 channel – HEK293 cells, membrane potential dye, duplicate, selectivity assay for TRPC4 potentiator project, confirmation (AID 434952;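 active means compound raising the membrane signal above positive-control mean plus 3 SD in both repeats, and a primary screen hit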). Particulars: HEK293 TRPC6, membrane potential dye fluorescence, at 10 µM, maximal acetylcholine added after compound; active compounds read high.
Experiment [12] has as its target Short transient receptor potential channel 4 (Mus musculus) (UniProt Q9QUQ5). Put plainly: calcium flux activators in TRPC4/5HT1a cells, counter-screen for TRPC4 activator project, cell-based, second counter screen, HEK293 TRPC4/5HT1a, Fluo-4 (AID 434977;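 active means calcium signal rise above buffer-control mean plus 5 SD in both duplicates, and also a hit in the primary screen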). To be noted: Fluo-4 calcium flux, at 10 µM; active compounds read high.
Experiment [13] can be described thus: serotonin-gated TRPC4 signal block – cell-based, second counter screen, HEK293 TRPC4/5HT1a, Fluo-4, counter-screen for TRPC4 inhibitor project, confirmation (AID 434978;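 active means primary screen active whose calcium signal fell more than 3 SD beyond the full-serotonin control mean in both duplicate plates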;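 on outcome: serotonin given first at submaximal then at maximal dose after compound preincubation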). To be noted: Fluo-4 calcium flux, at 10 µM, serotonin added to trigger calcium flux; active compounds read high.
Experiment [14] deals with TRPC4 (mouse), co-expressed with 5HT1a in HEK293. Put plainly: enhancement of serotonin-evoked TRPC4 response – cell-based, second counter screen, HEK293 TRPC4/5HT1a, Fluo-4, counter-screen for TRPC4 potentiator project, confirmation (AID 434979). To be noted: Fluo-4 calcium flux, at 10 µM, serotonin added at its EC20 dose; active compounds read high. A general note: A counterscreen serves to expose hits that act by an unwanted route or on another target.

The nature of experiment [15]: nonspecific calcium rise without TRPC4 – cell-based, HEK293 mu-opioid receptor line, counter-screen for TRPC4 activator project, confirmation (AID 449723;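 active means hit in primary screen, with calcium signal over 5 SD above buffer well mean in both duplicates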;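 further: counter screen cells carry the mu-opioid receptor alone and lack TRPC4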). Particulars: HEK293 mu-opioid cells, Fluo-4 calcium fluorescence, at 10 µM; active compounds read high.
The nature of experiment [16]: nonspecific potentiation of DAMGO calcium response – cell-based, HEK293 mu-opioid receptor line, counter-screen for TRPC4 allosteric potentiator project, confirmation (AID 449724;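 active means calcium signal rise more than 3 SD above the low-dose agonist control mean, in both duplicate plates and the primary screen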;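 further: HEK293 cells carrying mu-opioid receptor only with no TRPC4 channel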). To be noted: HEK293 mu-opioid receptor cells, Fluo-4 calcium flux, at 10 µM, compound added before EC20 DAMGO stimulus; active compounds read high.

Each structure is given as a SMILES string. For part of these data: Measured potencies and affinities stand elsewhere. Activity calls are given as the source filed them.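 How the source made its calls, unless noted: active means signal rise over 3 SD above mean of control wells given weak agonist, in both repeats and first screen; inactive means the rest.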

Sequence of Short transient receptor potential channel 4 (Mus musculus) (Q9QUQ5 whole entry, looked up): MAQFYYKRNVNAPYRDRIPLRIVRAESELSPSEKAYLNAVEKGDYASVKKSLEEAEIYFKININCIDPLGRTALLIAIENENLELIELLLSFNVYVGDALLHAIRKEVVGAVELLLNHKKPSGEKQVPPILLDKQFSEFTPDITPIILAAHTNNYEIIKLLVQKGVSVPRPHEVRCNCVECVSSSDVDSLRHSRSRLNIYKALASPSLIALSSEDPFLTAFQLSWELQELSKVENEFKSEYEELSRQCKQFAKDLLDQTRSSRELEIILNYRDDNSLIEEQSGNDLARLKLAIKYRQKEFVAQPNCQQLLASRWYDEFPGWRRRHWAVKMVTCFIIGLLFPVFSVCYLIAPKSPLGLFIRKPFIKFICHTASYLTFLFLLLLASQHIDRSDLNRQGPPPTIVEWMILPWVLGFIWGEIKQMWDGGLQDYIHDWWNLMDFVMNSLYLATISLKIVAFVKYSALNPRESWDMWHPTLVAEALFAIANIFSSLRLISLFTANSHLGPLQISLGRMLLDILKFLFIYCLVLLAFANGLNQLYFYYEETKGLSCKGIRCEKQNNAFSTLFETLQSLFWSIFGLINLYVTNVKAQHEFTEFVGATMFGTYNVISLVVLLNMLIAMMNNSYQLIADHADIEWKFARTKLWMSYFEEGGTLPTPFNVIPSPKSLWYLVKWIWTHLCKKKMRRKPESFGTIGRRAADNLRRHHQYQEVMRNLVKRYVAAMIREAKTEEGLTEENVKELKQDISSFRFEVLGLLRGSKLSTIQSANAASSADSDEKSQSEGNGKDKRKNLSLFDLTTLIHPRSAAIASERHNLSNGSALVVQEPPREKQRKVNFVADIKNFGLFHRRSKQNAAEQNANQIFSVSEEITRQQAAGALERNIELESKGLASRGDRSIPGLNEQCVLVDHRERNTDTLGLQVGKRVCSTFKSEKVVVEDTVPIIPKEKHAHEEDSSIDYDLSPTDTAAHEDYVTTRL
Sequence of Short transient receptor potential channel 6 (Mus musculus) (Q61143 whole entry, looked up): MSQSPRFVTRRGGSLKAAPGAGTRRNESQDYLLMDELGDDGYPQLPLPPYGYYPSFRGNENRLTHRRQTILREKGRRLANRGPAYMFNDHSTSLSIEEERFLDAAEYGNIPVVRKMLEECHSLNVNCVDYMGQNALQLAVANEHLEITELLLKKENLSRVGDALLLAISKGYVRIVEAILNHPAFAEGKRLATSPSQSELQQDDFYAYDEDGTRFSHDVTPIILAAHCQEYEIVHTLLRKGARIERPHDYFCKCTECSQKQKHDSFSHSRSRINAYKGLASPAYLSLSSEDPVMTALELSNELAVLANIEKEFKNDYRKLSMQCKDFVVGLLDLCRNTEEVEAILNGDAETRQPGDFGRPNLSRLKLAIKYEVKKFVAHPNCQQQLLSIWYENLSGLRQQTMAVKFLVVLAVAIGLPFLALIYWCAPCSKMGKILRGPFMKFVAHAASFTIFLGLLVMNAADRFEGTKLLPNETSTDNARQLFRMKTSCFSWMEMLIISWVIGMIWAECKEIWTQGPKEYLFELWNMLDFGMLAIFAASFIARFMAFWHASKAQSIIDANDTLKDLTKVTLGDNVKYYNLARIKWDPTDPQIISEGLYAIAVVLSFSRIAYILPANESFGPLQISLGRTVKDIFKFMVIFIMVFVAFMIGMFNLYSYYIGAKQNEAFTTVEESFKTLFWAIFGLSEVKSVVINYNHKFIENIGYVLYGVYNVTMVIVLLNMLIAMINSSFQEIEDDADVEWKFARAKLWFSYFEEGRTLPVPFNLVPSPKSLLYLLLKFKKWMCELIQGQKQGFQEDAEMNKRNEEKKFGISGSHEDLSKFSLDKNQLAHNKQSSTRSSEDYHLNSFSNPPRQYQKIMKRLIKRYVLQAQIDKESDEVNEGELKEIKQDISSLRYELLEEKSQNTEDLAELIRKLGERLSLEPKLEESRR

Broadly, the inhibition is the share of the control response that was lost under treatment. For the molecule `COc1cccc(CNC(=O)CCC2CCCN(Cc3cc(Cl)ccc3O)C2)c1` (stereo not given), the outcome in experiment [1], in [2], in experiment [3], in experiment [4], in [6] and in experiment [7] was inactive. The outcome in [8], in experiment [9], in experiment [10], in experiment [11], in [12] and in experiment [14] was inactive. The result in [15] and in experiment [16] was inactive. Besides, the results for the inhibition in [5] and in [13] were 93% (active) and 29% (active), respectively.

`CN(C)CCCN(Cc1cc2cc3c(cc2[nH]c1=O)OCO3)C(=S)NCc1ccco1`: the outcome in experiment [1], in experiment [2], in experiment [3], in experiment [4], in experiment [7] and in [8] was inactive. Moreover, the call in experiment [9], in experiment [10], in [11], in experiment [12], in experiment [14] and in experiment [15] was inactive. Moreover, the outcome in experiment [16] was inactive. The values for the inhibition in experiment [5], in experiment [6] and in [13] were 93% (active), 69% (active) and 26.8% (active), respectively.

In the case of `c1ccc(COC(CN2CCCCCC2)CN2CCCCCC2)cc1`, the result in experiment [1], in [2], in [3], in experiment [4], in experiment [6] and in experiment [7] was inactive. Moreover, the outcome in experiment [8], in experiment [9], in [10], in experiment [11], in [12] and in experiment [14] was inactive. In addition, the outcome in experiment [15] and in [16] was inactive. In addition, the inhibition in experiment [5] is 93% (active); in experiment [13], 31.1% (active).

Consider `CN1/C(=C\C(=O)C[n+]2ccc3ccccc3c2)C(C)(C)c2ccccc21`, for which the result in experiment [1], in [2], in [3], in [4], in experiment [6] and in experiment [7] was inactive. Besides, the result in experiment [8], in experiment [9], in [10], in experiment [11], in experiment [12] and in experiment [13] was inactive. For the same molecule, the result in experiment [14], in experiment [15] and in experiment [16] was inactive. The inhibition in experiment [5] is 96% (active).

In the case of `Cc1n[nH]c(C)c1CCCCOc1ccccc1F`, the result in [1], in experiment [2], in experiment [3], in [4], in experiment [7] and in experiment [8] was inactive. Moreover, the result in [9], in experiment [10], in experiment [11], in [12], in experiment [14] and in experiment [15] was inactive. Besides, the outcome in experiment [16] was inactive. Moreover, the inhibition in experiment [5] is 98% (active); in experiment [6] it was 65% (active); in experiment [13], 28.3% (active).

In the case of `CC(NC(=O)c1ccco1)C(c1cccs1)N1CCN(c2ccccc2)CC1` (stereo not given), the result in [1], in [2], in experiment [3], in experiment [4], in experiment [7] and in experiment [8] was inactive. Moreover, the molecule was classed as inactive in [9], in experiment [10], in experiment [11], in experiment [12], in [13] and in [14]. Besides, the outcome in experiment [15] and in [16] was inactive. The inhibition in experiment [5] was 98% (active); in [6], 51% (active).

For `Cc1ccc(C(CNS(=O)(=O)c2ccc([N+](=O)[O-])cc2)N2CCN(C)CC2)cc1` (stereo not given), the outcome in experiment [1], in experiment [2], in [3], in experiment [4], in experiment [7] and in experiment [8] was inactive. The molecule was classed as inactive in [9], in experiment [10], in experiment [11], in experiment [12], in experiment [13] and in [14]. In addition, the outcome in experiment [15] and in experiment [16] was inactive. For the same molecule, the inhibition in experiment [5] is 54% (active); in experiment [6] it was 63% (active).

Take `Nc1cc(N2CCCCC2)c([N+](=O)[O-])cc1Cl`: the result in experiment [1], in experiment [2], in experiment [3], in [4], in [7] and in [8] was inactive. For the same molecule, the outcome in experiment [9], in [10], in [11], in experiment [12], in [13] and in experiment [14] was inactive. The outcome in experiment [15] and in [16] was inactive. Besides, the inhibition in experiment [5] was 88% (active); in experiment [6], 42% (active).

For the molecule `Cc1cc(Br)c(NC(=O)CN(C)CCOc2ccccc2)c(Br)c1`, the outcome in [1], in [2], in experiment [3], in experiment [4], in experiment [6] and in experiment [7] was inactive. Further, the outcome in experiment [8], in experiment [9], in [10], in experiment [11], in [12] and in experiment [14] was inactive. The outcome in experiment [15] and in experiment [16] was inactive. For the same molecule, the inhibition in experiment [5] was 81% (active); in [13], 45.2% (active).

Take `CNc1nc(SCc2ccccc2Cl)nc2c1CCCC2`: the outcome in [1], in experiment [2], in experiment [3], in [4], in experiment [6] and in experiment [7] was inactive. Besides, the outcome in experiment [8], in experiment [9], in experiment [10], in experiment [11], in experiment [12] and in experiment [14] was inactive. The outcome in experiment [15] and in experiment [16] was inactive. The inhibition in experiment [5] was 90% (active); in [13] it was 13.9% (active).

As to `CN(CC(=O)NC1CCCc2ccccc21)C1CCCCC1` (stereo not given), the result in experiment [1], in [2], in experiment [3], in experiment [4], in [6] and in experiment [7] was inactive. The outcome in experiment [8], in [9], in experiment [10], in experiment [11], in experiment [12] and in [13] was inactive. For the same molecule, the result in experiment [14], in experiment [15] and in experiment [16] was inactive. The inhibition in [5] was 80% (active).

Regarding `Fc1ccccc1COc1ccc(Br)cc1CNCC1CCCO1` (stereo not given), the outcome in experiment [1], in experiment [2], in experiment [3], in [4], in experiment [7] and in experiment [8] was inactive. Moreover, the molecule was classed as inactive in experiment [10], in experiment [11], in [12], in experiment [14], in experiment [15] and in experiment [16]. Further, the inhibition was 91% (active) in [5], 42% (active) in experiment [6], 39.5% (active) in experiment [9] and 16.8% (active) in experiment [13].

Turning to `CN(C)CCN1C(=O)C2C(C(=O)Nc3cc(Cl)cc(Cl)c3)C3C=CC2(O3)C1C(=O)NC1CCCCC1` (stereo not given), the outcome in experiment [1], in [2], in experiment [3], in [4], in experiment [6] and in experiment [7] was inactive. For the same molecule, the outcome in [8], in experiment [9], in experiment [10], in experiment [11], in experiment [12] and in experiment [13] was inactive. The result in experiment [14], in [15] and in [16] was inactive. Further, in experiment [5], the inhibition was 71% (active).

Consider `Cc1nc(N2CCN(c3ccccn3)CC2)c2c(C)c(C(=O)N3CCN(c4ccc(F)cc4)CC3)sc2n1`, for which the outcome in experiment [1], in experiment [2], in [3], in experiment [4], in experiment [7] and in experiment [8] was inactive. The result in experiment [9], in experiment [10], in [11], in [12], in experiment [13] and in experiment [14] was inactive. Besides, the outcome in experiment [15] and in [16] was inactive. The inhibition in experiment [5] is 99% (active); in experiment [6] it was 48% (active).

Turning to `COc1ccccc1N(C(=O)c1snc(C(N)=O)c1N)C(C(=O)NCc1ccccc1)c1ccc(C)o1` (stereo not given), the outcome in [1], in experiment [2], in experiment [3], in [4], in [5] and in experiment [7] was inactive. Besides, the result in experiment [8], in [9], in [10], in experiment [11], in experiment [12] and in experiment [14] was inactive. The result in experiment [15] and in experiment [16] was inactive. In addition, the figures for the inhibition in experiment [6] and in experiment [13] were 49% (active) and 25.3% (active), respectively.
